# Assay results reported in PubChem BioAssay (Tox21).
# Where “and” joins values, the source holds several entries; their conditions need not be identical. Equal entries are not always repeated. Records with an inconclusive call do not appear. Where a call stands in place of a potency, no number is given. The source holds several records for some structures; these can differ, active in one and inactive in another. Calls of active or inactive are those of the source. Calls follow the shape of the full dose curve.
# Test: p53 small molecule agonists, cell-based qHTS assay with human liver microsomes: qHTS cell viability counter screen (AID 1963579); also: nearly all actives have a fitted effect of over 45% in size
# Details: p53RE-bla HCT-116 viability, ATP luminescence, 16 h, HLM; series mostly up to 66 µM
# From the text: National Center for Advancing Translational Sciences [NCATS]
# Division of Preclinical Innovation [DPI]
# U.S. Environmental Protection Agency [EPA]
# National Institutes of Environmental Health Sciences [NIEHS]
# National Toxicology Program [NTP]
# U.S. Food and Drug Administration [FDA]
# p53, a tumor suppressor protein, is activated following cellular insult, including DNA damage and other cellular stresses. The activation of p53 regulates cell fate by inducing DNA repair, cell cycle arrest, apoptosis, or cellular senescence. The activation of p53, therefore, is a good indicator of DNA damage and other cellular stresses. […] The activation of the reporter gene under culture conditions can be detected by fluorescence intensity. This cell line was used to screen the Tox21 10K compound library in the condition of presence of human liver microsomes and to identify agonists that activate the p53 signaling pathway after in vitro metabolic activation (Ooka et al., Archive of Toxicology 96:1975-1987, 2022).
# Tox21 Assay Protocol Summary:
# The p53RE-bla cells were dispensed at 4,000cells/3ul/well in 1536-well black-clear bottom plates. After the assay plates were incubated at 37 C, 5% CO2 incubator for 5 hours, 23 nL of compounds dissolved in DMSO, positive controls or DMSO only was transferred to the assay plate. Following compound addition, 3 uL of human liver microsomes (XenoTech, Kansas City, KS) at final concentration of 0.5 mg/mL and 1uL of B-Nicotinamide adenine dinucleotide 2'-phosphate (NADPH) at final concentration of 0.5 mg/mL were transferred to the assay plate. The plates were incubated at 37 C for 16 hours. 1 uL of LiveBLAzer detection mixture was added to each well and the plates were incubated at room temperature in the dark for 2 h. Fluorescence intensity at 460 and 530 nm emission and 405 nm excitation were measured by an Envision plate reader. For cell viability readout that measures cytotoxicity, 4 ul/well of CellTiter-Glo reagent was added into the assay plates using a Flying Reagent Dispenser. After 30 min incubation at room temperature, the luminescence intensity in the plates was measured using a ViewLux plate reader.
# Potency is read from the fitted curve at half-maximal effect.
row,Compound,Potency
1,CCCCn1cc[n+](C)c1,inactive and 40.8 µM (active)
2,O=c1n(Cl)c(=O)n(Cl)c(=O)n1Cl,inactive
3,O=[N+]([O-])c1cc([As](=O)(O)O)ccc1O,inactive
4,CC(C)Nc1ccc(Nc2ccccc2)cc1,28.8 µM (active) and 28.9 µM (active)
5,OCC1CO1 (stereo not given),inactive
6,CC1=C2[C@H]3OC(=O)[C@@H](C)[C@@H]3CC[C@@]2(C)C=CC1=O,inactive
7,CC(C)(C)C(O)(CCc1ccc(Cl)cc1)Cn1cncn1 (stereo not given),inactive
8,CCC(=O)Nc1ccc(Cl)c(Cl)c1,inactive
9,c1ccc2sc(SNC3CCCCC3)nc2c1,inactive
10,ClCCBr,inactive
11,O=c1nc(O)n(Cl)c(=O)n1Cl,inactive
12,COC(=O)C(Br)CBr (stereo not given),inactive
13,COC(C)(C)CCCC(C)C/C=C/C(C)=C/C(=O)OC(C)C (stereo not given),inactive
14,CCCCCCCCCCCC#N,inactive and 42.3 µM (active)
15,CC(C)(C)C(=O)Cl,inactive
16,CNC(=O)Oc1cccc2ccccc12,inactive
17,Nc1ccc(Cc2ccc(N)cc2)cc1,inactive
18,Nc1ccccc1C(=O)OCC(O)CO (stereo not given),inactive
19,CC(C)c1ccc(CO)cc1,inactive
20,CCC[N+](=O)[O-],inactive

row,Compound,Potency
1,CCCCOC(=O)c1ccccc1C(=O)O,inactive
2,O=NN1CCCCCC1,inactive
3,ClC1=C(Cl)C2(Cl)C3C(Cl)C=CC3C1(Cl)C2(Cl)Cl (stereo not given),inactive
4,CON(C)C(=O)Nc1ccc(Cl)c(Cl)c1,inactive
5,CCCCN(CC)c1c([N+](=O)[O-])cc(C(F)(F)F)cc1[N+](=O)[O-],inactive
6,C=C(Cl)CCl,inactive
7,Nc1ccc(Cl)cc1,inactive
8,O=[N+]([O-])c1ccc(Cl)c(Cl)c1,inactive
9,OCCCCO,inactive
10,O=S1OCC2C(CO1)C1(Cl)C(Cl)=C(Cl)C2(Cl)C1(Cl)Cl (stereo not given),inactive
11,c1ccc(N=Nc2ccccc2)cc1,inactive
12,CC[N+](=O)[O-],inactive
13,CC(O)CCO (stereo not given),inactive
14,NCc1cccnc1,inactive
15,CN(C)CCC#N,inactive
16,COC(=O)[C@@H](N)CCCN/C(N)=N/[N+](=O)[O-],inactive
17,Cc1cc(Cl)ccc1OC(C)C(=O)O (stereo not given),inactive
18,CC(C)=CC1C(C(=O)OCc2cccc(Oc3ccccc3)c2)C1(C)C (stereo not given),inactive
19,CC1(C)C(C=C(Cl)Cl)C1C(=O)OC(C#N)c1cccc(Oc2ccccc2)c1 (stereo not given),inactive
20,O=P(O)(O)CCCl,inactive
